# From PubChem
# This is a sample that favours compounds with a hit; in the whole collection about 3.3% have one here.
# Cardio protect: myocardial damage modulation in H9c2 cells | protection from H2O2 cell death, % at 20 µM | H9c2 cardiomyocytes, H2O2 injury protection, ATPLite, 2 h | actives 0.63% (n = 360,000);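 active = compounds giving at least 50% protection of heart cells from peroxide-induced death in the single-dose screen, raw or plate-pattern-corrected value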
# Cl transport mod: modulators of human KCC2 chloride dependent transport. Q9H2X9. KCC2 cells, thallium flux FluoZin-2 fluorescence. actives 2.2% (n = 190,000). B-score of Tl+ flux slope (higher = more flux/activation; lower = inhibition) at 10 µM;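 active = thallium flux slope and its plate-corrected score both differing from the plate sample mean at a set confidence after two filtering rounds, in either direction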;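 also: slope of fluorescence scaled to starting intensity during 10 to 20 s after thallium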
# Target sequence (Q9H2X9 whole entry, looked up): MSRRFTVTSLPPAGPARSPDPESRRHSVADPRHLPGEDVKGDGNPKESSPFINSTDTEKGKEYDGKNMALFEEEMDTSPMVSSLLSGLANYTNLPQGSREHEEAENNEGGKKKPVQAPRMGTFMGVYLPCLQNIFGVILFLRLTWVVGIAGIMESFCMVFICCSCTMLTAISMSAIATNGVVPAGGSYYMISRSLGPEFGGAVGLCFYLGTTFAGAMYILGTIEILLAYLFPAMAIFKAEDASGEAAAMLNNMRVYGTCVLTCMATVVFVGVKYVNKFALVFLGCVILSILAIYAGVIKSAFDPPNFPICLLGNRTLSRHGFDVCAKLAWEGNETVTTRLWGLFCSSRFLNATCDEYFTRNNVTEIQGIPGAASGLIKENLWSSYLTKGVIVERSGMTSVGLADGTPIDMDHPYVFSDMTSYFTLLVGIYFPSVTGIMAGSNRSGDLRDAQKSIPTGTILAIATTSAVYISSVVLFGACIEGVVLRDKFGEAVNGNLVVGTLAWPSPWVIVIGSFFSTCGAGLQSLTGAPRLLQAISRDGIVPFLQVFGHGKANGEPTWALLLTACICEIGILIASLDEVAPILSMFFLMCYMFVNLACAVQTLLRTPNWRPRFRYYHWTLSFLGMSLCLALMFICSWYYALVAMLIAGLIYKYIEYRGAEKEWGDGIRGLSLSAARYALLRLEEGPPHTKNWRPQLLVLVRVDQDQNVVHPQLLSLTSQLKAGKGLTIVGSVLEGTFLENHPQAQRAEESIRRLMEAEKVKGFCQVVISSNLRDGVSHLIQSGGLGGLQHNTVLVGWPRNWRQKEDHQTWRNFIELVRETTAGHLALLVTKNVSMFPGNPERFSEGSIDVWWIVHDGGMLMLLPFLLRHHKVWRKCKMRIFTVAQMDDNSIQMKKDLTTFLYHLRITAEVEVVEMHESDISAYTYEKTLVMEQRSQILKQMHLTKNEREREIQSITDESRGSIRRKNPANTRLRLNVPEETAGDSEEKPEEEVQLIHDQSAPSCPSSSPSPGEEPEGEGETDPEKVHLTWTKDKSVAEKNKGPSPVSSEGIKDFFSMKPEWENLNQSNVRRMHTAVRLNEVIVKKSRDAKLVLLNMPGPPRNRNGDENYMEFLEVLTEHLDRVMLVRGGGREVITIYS
# PHOSPHO1 inh: blocks human PHOSPHO1 phosphatase activity. actives 1.1% (n = 290,000). inhibition, % at 13.3 µM. recombinant PHOSPHO1, absorbance phosphatase assay. Q8TCT1; in the data active = inhibition above about 60%
# Calb FLC: C. albicans growth modulation with fluconazole; actives 0.57% (n = 300,000); AID 1979; growth inhibition, % (concentration not given with the values); C. albicans CaCi-2 (fluconazole-resistant clinical isolate) + fluconazole, Alamar Blue growth, 48 h;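 active = growth inhibition above about 58% in most replicates, limit read from the data, passing the limit was not always enough; inconclusive = exactly half the replicates above a set limit; inactive = most replicates below a set limit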;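 also: all wells also contain fluconazole at 8 µg/ml as a sub-toxic cotreatment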
# Efflux pump mplx: inhibitors of Candida antifungal efflux pumps expressed in yeast; AID 485275; S. cerevisiae Candida pump triplex, Nile Red efflux; inhibition, % at 10 µM; actives 0.44% (n = 330,000);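 active = plate passing quality check with inhibition over a set limit, or well fluorescence over plate mean plus 4 SD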;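 also: Nile Red retained in pooled yeast measured as flow cytometry median fluorescence; higher means more Nile Red kept so more efflux inhibition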
# A number is an active result; i = inactive; ? = inconclusive; nt = no result shown.
SMILES,Cardio protect,Cl transport mod,PHOSPHO1 inh,Calb FLC,Efflux pump mplx
CN(C)CCN1CCN(C2CN(C3CCCCC3)S(=O)(=O)C2)CC1 (configuration not stated),i,nt,nt,nt,nt
O=C(O)c1ccccc1NC(c1ccccc1)c1ccc2cccnc2c1O (configuration not stated),59,nt,nt,nt,nt
Cc1nn(C)c(C)c1C1Nc2ccccc2C(=O)N1O (configuration not stated),i,i,i,i,i
COc1ccc(C2Nc3ccccc3C(=O)N2O)cc1OC (configuration not stated),i,i,i,97.4,i
Cn1c(C(=O)Nc2ccc3c(c2)OCCO3)cc2c(=O)n(C)c3ccccc3c21,95,nt,i,i,i
CCOc1ccccc1-c1cc(C(=O)N/N=C/c2cccnc2)c2ccccc2n1,i,nt,nt,i,i
COc1ccccc1C1=NOC(C(=O)N2CCN(C(=O)c3ccco3)CC2)C1 (configuration not stated),i,nt,i,i,i
CCOC(=O)N1CCC(=NNc2nc3ccccc3s2)CC1,i,i,i,?,i
Nc1ccccc1O,i,nt,nt,nt,i
CCOC(=O)c1c(NC(=S)Nc2cc([N+](=O)[O-])ccc2OC)sc2c1CCCCC2,nt,i,i,i,i
O=C(Nc1ccccc1)c1nc[nH]c1C(=O)NCCCNC(=O)c1[nH]cnc1C(=O)Nc1ccccc1,i,nt,nt,nt,i
COc1cccc(NC(=O)C2(C)CCN2Cc2ccc3ccccc3c2)c1 (configuration not stated),i,nt,nt,nt,nt
Fc1ccc(-n2cc(-c3ccccc3)c3c(=S)nc[nH]c32)cc1,85,nt,i,i,i
COc1cc2c(cc1OC)C(c1ccccc1C(F)(F)F)CC(=O)N2 (configuration not stated),i,nt,i,i,i
COc1cc(C(=O)Nc2cccc(C)c2C)ccc1OCC(=O)N1CCOCC1,i,nt,nt,nt,i
Cc1cc(C(=O)N/N=C/c2cc(Br)ccc2OC(=O)c2ccccc2Cl)n[nH]1,51,i,i,?,i
COc1cccc(C(=O)NNC(=O)c2ccccc2)c1,i,nt,i,i,i
c1ccc(Cc2nnc3n2N=C(c2ccccc2)CS3)cc1,i,i,i,i,i
COc1ccc(-n2c(C)c(C(C)=O)c3cc(OC(C)=O)ccc32)cc1,53,nt,i,i,i
Cc1cc(NC(c2ccc(Cl)cc2)c2ccc3cccnc3c2O)no1 (configuration not stated),58,nt,i,101,i
Cc1ccc2c(c1)c(=O)c1c3n2CCN(C(=O)CCl)C3CC1 (configuration not stated),i,i,80,i,i
COc1ccc(-c2csc(NC(=O)c3ccc(OCC(=O)N4CCOCC4)c(OC)c3)n2)cc1OC,80.7,i,i,i,i
O=C(Nc1cc(F)cc(F)c1)c1ccc(NCCCN2CCCCCC2)c([N+](=O)[O-])c1,i,i,i,98.3,i
CCCC(c1nnnn1C(C)(C)CC)N(CCCO)Cc1cc2cc(C)cc(C)c2[nH]c1=O (configuration not stated),59,nt,i,i,i
CCOC(=O)C1=NN(c2cccc(C)c2)C2(S1)SC(C(C)=O)=C(C)N2c1ccccc1 (configuration not stated),i,i,62,i,i
SMILES,Cardio protect,Cl transport mod,PHOSPHO1 inh,Calb FLC,Efflux pump mplx
CC(C)C(=O)NC(c1ccc(Cl)cc1Cl)c1ccc2cccnc2c1O (configuration not stated),i,nt,i,i,i
O=C1CN(C(=O)CSc2nc3cc(Cl)ccc3c(=O)n2Cc2ccccc2)c2ccccc2N1,i,24,i,i,i
O=C(O)c1ccccc1-c1nc2cc(Cl)ccc2c(=O)n1O,i,i,i,i,i
CC(C)(CN1CCN(Cc2ccccc2)CC1)NS(=O)(=O)c1ccc(Cl)cc1,i,i,i,i,i
CCc1cc2ccc(C)cc2nc1SCC(=O)NNC(=O)c1ccco1,i,3.05,i,i,i
N#Cc1ccsc1NC(=O)c1cccc([N+](=O)[O-])c1,i,i,i,i,i
Cn1c(/C=N/NC(=O)c2ccccc2)nc2ccccc21,65.4,i,i,i,i
S=c1[nH]nc(-c2ccc3ccccc3n2)n1-c1ccccc1,i,i,i,i,i
NC(=S)n1[nH]c(-c2ccc([N+](=O)[O-])cc2)c(N=Nc2cccc(Cl)c2)c1=O,i,5.8,i,i,nt
Cc1ccc(S(=O)(=O)N2CCOCC2)cc1NC(=O)COC(=O)CCOc1ccc(C(C)(C)C)cc1,i,nt,nt,i,i
COc1cc(OC)cc(N(C(=O)C2COc3ccccc3O2)C(C(=O)NC2CCCCC2)c2ccc(O)cc2)c1 (configuration not stated),i,i,i,90,i
COc1cc(OC)c2c(c1)C(=O)c1cc(OC)cc(OC)c1C2=O,i,i,107,i,i
CC1(C)CC(N=Cc2c(O)n(Cc3ccc4c(c3)OCO4)c(=O)c3ccccc23)CC(C)(C)N1,i,i,i,87.7,i
COc1ccc(OCC(=O)N2CCC(Cc3ccccc3)CC2)cc1,i,nt,i,i,i
O=C(NC(=S)NC1CCCc2ccccc21)c1ccc(F)cc1 (configuration not stated),i,nt,i,i,i
CC1(C)CC2CC(C)(CN2C(=S)NC(=O)c2ccccc2Cl)C1 (configuration not stated),i,55,i,i,i
CN1C(=O)CSc2ccc(NC(=O)Nc3ccccn3)cc21,59,i,i,i,i
Cc1c(OCC(=O)NCc2ccccn2)ccc2c(-c3ccccc3)cc(=O)oc12,i,nt,i,i,i
